Assay outcomes as filed in PubChem.
Bead autofluor – compound fluorescence in toxin protease inhibitor counterscreen. compound autofluorescence counterscreen, microsphere flow cytometry; active compounds read high. fluorescence intensity (test concentration not listed). hit rate 3.1% among 360,000. AID 624483; in the data active = fluorescence intensity above about 16000
Anthrax LF inh2 – Bacillus anthracis LF protease inhibitors, primary screen, biochemical, multiplex microsphere, MLPCN library. AID 588501, 2011. multiplex microsphere protease cleavage assay. inhibition, % at 10 µM. hit rate 0.12% among 360,000; note: plate controls were buffer without enzyme for full effect and enzyme alone for no effect
BoNT-A LC inh2 – BoNT/A light chain protease inhibitors, primary screen, biochemical, flow cytometry, MLPCN library | Botulinum neurotoxin type A light chain protease (Clostridium botulinum A str. ATCC 3502) | multiplex microsphere protease substrate cleavage | inhibition, % at 10 µM | hit rate 0.17% among 360,000; note: plate controls were buffer without enzyme for full effect and enzyme alone for no effect
Vc quorum ag-1 – inducers of Vibrio cholerae quorum light production without autoinducers, primary screen, BH1578 luxS cqsA deficient, single point | V. cholerae BH1578 lux reporter, luminescence, 6 h | activation, % at 18.7 µM | hit rate 0.16% among 350,000 | AID 588436, 2011; in the data active = activation mostly above about 9.7%, no sharp cut-off
BoNT F protease – BoNT/F light chain protease inhibitors, primary screen, biochemical, flow cytometry, MLPCN library. Botulinum neurotoxin type F light chain protease (Clostridium botulinum). Multiplex microsphere protease cleavage assay. inhibition, % at 10 µM. hit rate 0.22% among 360,000. AID 588497, 2011; in the data active = inhibition above about 35%, passing the limit was not always enough; note: plate controls were buffer without enzyme for full effect and enzyme alone for no effect
MazEF act – activators of E. coli MazEF toxin-antitoxin RNase, primary screen, biochemical, fluorescence, uHTS; Endoribonuclease toxin MazF (Escherichia coli (strain K12)), P0AE70; FAM/BHQ RNA-DNA oligo cleavage fluorescence, 5 h; activation, % at 20 µM; hit rate 0.32% among 350,000; in the data active = activation above about 50%
Vc quorum ag-2 – V. cholerae lux activation without autoinducers – BH1578 luxS cqsA deficient, cherry-pick, plate reader, dose response; shares compounds with Vc quorum ag-1; 620 tested, under 10 active; activation, % at 50 µM; V. cholerae BH1578 lux reporter, luminescence, 6 h; AID 602243, 2012; call rule not given here
Starred values were filed as active, the others as inactive; i = inactive; ? = inconclusive; . = no result shown. Hits are enriched below; roughly 3.9% of the tested compounds scored in any of these assays. Cut-off read from the data, not from the text of the source, unless noted: active = inhibition above about 30%; inconclusive = no clear call, values can overlap the other calls; inactive = below that.

SMILES | Bead autofluor | Anthrax LF inh2 | BoNT-A LC inh2 | Vc quorum ag-1 | BoNT F protease | MazEF act | Vc quorum ag-2
Cc1ccc(/C=N/NC(=O)Cc2ccc(Cl)cc2)s1 | 4064 | 0 | 2 | i | 0 | 4 | .
CNCc1ccccc1OCC(=O)Nc1ccccc1OC | 17627* | -2 | -4 | 0 | -5 | -1 | .
CC(=O)Nc1ccc(N2CCCC2)cc1 | 2234 | -32 | -1 | 25 | -54 | -11 | 0
O=C(Cn1c2[n+](c3ccc(C(F)(F)F)cc31)CCCCC2)Nc1ccccc1 | 2958 | -1 | 1 | -2 | 0 | 1 | .
CCC(NC(=O)Nc1nccs1)(C(F)(F)F)C(F)(F)F | 3076 | -4 | 0 | 17* | -7 | 5 | 1
O=C(c1cc(-c2cccs2)nn1-c1ccccc1)N1CCN(S(=O)(=O)c2ccccc2)CC1 | 6621 | 1 | -2 | 14 | 0 | -14 | 0
Cc1ccc(OCCCC(=O)N(C)CC(=O)Nc2ccccc2Cl)cc1 | 6538 | 7 | 0 | 12 | 2 | 1 | 0
FC(F)(F)c1nnc2sc(-c3cccs3)nn12 | 6161 | 6 | 0 | 17* | -7 | -5 | 4
CCOc1ccc(/C=N/NC(=O)C2CCCC2)c(OCC)c1 | 6745 | -2 | -4 | 2 | -13 | 4 | .
Cc1ccc(-n2nc(C)c(C(=O)N3CCN(C(=O)c4ccco4)CC3)c2-n2cccc2)cc1 | 5327 | -1 | 3 | i | 2 | -6 | .
CCCCNC(=O)Nc1cc(C)on1 | 20643* | 0 | -3 | 14 | -6 | -4 | 0
CC1(C)NC(=O)N(CCOCCOc2ccc3ccccc3c2Br)C1=O | 21501* | -1 | -6 | 14 | -10 | -12 | 1
O=C(C1CC=CCC1)N1CCC(CO)(Cc2ccc(Cl)cc2)CC1 (centres undefined) | 3395 | 2 | 0 | i | 2 | 2 | .
COc1cc(N(C(=O)Cc2cccs2)C(C(=O)NC2CCCCC2)c2cccc(OC)c2OC)ccc1-n1cnnn1 (centres undefined) | 2140 | 0 | 0 | 0 | 1 | 4 | .
Cc1ccc(C)c(C(=O)n2cnnc2N)c1 | 3397 | -2 | 0 | 16 | -16 | 5 | .
CCCOc1ccc(C2C(C(=O)c3ccc(C)o3)=C(O)C(=O)N2CCN2CCOCC2)cc1OC (centres undefined) | 10167 | 6 | -1 | 17* | 1 | 6 | 200
Cc1[nH]nc2c1C(c1ccco1)C(C#N)=C(N)O2 (centres undefined) | 1949 | 1 | 0 | 0 | -6 | 3 | .
COc1cc(SC)ccc1C(=O)OCC(=O)NCC(C)C | 4183 | -1 | 0 | 67* | 3 | 0 | 430
NS(=O)(=O)c1cccc(NC(=O)CN2CCc3ccccc32)c1 | 4906 | -6 | -1 | 2 | -10 | -15 | .
Cc1ccc(OCC(=O)NNC(=O)CSc2ncc(C#N)c(N)n2)cc1 | 2536 | -3 | 0 | 0 | -4 | -6 | .
CC(C)(CO)NC(=O)Nc1ccc(Cl)c(Cl)c1 | 3553 | -9 | 0 | i | -3 | -11 | .
COc1ccc(NS(=O)(=O)c2cccc(C(=O)N3CCCC(C)C3)c2)cc1 (centres undefined) | ? | 0 | -6 | 19 | -10 | 9 | 0
CCc1ccc(C(=O)N/N=C/c2ccncc2)s1 | 4625 | -5 | -1 | 4 | -10 | -1 | .
COc1cccc(NC(=O)CN2CCN(CC(=O)Nc3ccc(F)cc3)CC2)c1 | 3930 | -6 | -1 | i | 0 | -6 | .
